Hits are enriched below; roughly 3.7% of the tested compounds scored in any of these assays.
Nrf2 inh: Nrf2 qHTS screen for inhibitors. A549 ARE-Fluc reporter, luciferase luminescence, 18-24 h. Potency, µM (series often up to 46 µM), inactives show top-dose activity change, negative = inhibition, actives largely listed as inhibitors. 360,000 tested, 2.1% active. AID 504444, 2011; also: potency is read from the fitted curve at half-maximal effect; % is scaled to controls: 0 for no effect and ±100 for the full control effect; nearly all actives have a fitted effect of over 60% in size
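Concentration-response testing used A549 ARE_Fluc cells at 5000 cells/well. Following an 18-24 h compound incubation, viability was read by fluorescence (Ex 405/Em 525) and luciferase output by luminescence.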
Nrf2 ARE act: qHTS of Nrf2 Activators. AREc32 ARE-luciferase reporter (MCF7-derived line), luminescence, 24 h. Potency, µM (doses to about 46.1 µM), for the others: top-dose activation, actives largely listed as activators. 410,000 tested, 0.31% active; also: potency is read from the fitted curve at half-maximal effect; % of control where 0% means no effect; nearly all actives have a fitted effect of over 65% in size
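AREc32 cells carrying an ARE-driven firefly luciferase reporter were seeded at 1000 cells/well in OPTI-MEM with 5% FBS, then exposed to compound for 24 hr at 37 deg C. Luminescence was read with Steady-Glo after 30 min at RT.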
IL2 activator: qHTS of IL-2 Activators. 360,000 tested, 0.065% active. activation, % (series mostly up to about 46 µM). AID 652025, 2013. IL-2 activation reporter assay, cell-based qHTS; stimulated with anti-CD3/CD4/CD28 beads; in transgenic mouse T cells; in the data active = activation above about 50%; inconclusive = mostly about 30% to 49%; also: 0% is about no effect
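Screening format: compound pinned onto unstimulated transgenic mouse T cells, 60 min incubation, then anti-CD3/anti-CD4/anti-CD28 bead stimulation for 18 hours at 37 degrees C, followed by EGFP and DsRed detection.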
miR-21 reporter: qHTS Assay for Modulators of miRNAs and/orActivators of miR-21; HeLa miR-21 FLuc reporter, luciferase, 48 h; Potency, µM (titrated, usually from 38.3 µM), for inactives: at the top dose activity change, positive = activation, usual class: activators; 340,000 tested, under 10 active;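 also: % of control where 0% means no effect; miR-21 action dims this reporter so a rising signal means less miR-21 action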
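HeLa cells stably expressing CMV-driven firefly luciferase with a downstream miR-21 binding sequence, endogenously expressing miR-21, were treated with titrations (up to about 40uM final) for 48 hours at 37 degree Celsius. Luciferase luminescence was read after lysis.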
ClpP mod: qHTS Assay for Activators of ClpP | purified B. subtilis ClpP, FRET peptide cleavage, 20 min | 340,000 tested, 1.9% active | Potency, µM (titrated, usually from 57.5 µM), inactives show at the top dose activity change, negative = active | ATP-dependent Clp protease proteolytic subunit (Bacillus subtilis (strain 168)), P80244; active = well fitted falling curve with a large enough effect; inconclusive = small, poorly fitted or top-dose-only effect; inactive = no such curve, though single readings can be large or run the other way; also: potency is read from the fitted curve at half-maximal effect; the source files actives as falling curves though it sought activators and does not explain the sign; nearly all actives have a fitted effect of over 65% in size
Target sequence (P80244 whole entry, looked up): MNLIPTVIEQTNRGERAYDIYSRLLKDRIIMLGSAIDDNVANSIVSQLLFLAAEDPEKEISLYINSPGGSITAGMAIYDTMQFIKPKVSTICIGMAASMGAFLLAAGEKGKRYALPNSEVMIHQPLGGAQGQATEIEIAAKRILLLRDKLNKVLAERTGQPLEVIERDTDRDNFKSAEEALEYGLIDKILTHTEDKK
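Buffer: 100 mM Tris/HCl pH8, 100 mM KCl, 0.05% low protease BSA, 2.5% glycerol, 0.01% Tween-20. ClpP 10 microg/mL final; 20 min RT; delta FRET normalized to ADEP and DMSO controls.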
A549 viability: Nrf2 qHTS screen for inhibitors: counterscreen for cytotoxicity; A549 ARE-Fluc cells, CellTiter-Fluor viability, 18-24 h; Potency, µM (series often up to 46 µM), for inactives: at the highest dose activity change, negative = cytotoxicity, hits mostly inhibitors; 390,000 tested, 0.16% active; also: potency is read from the fitted curve at half-maximal effect; % is scaled to controls: 0 for no effect and ±100 for the full control effect
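A549 ARE-Fluc cells in 5% FBS OPTI-MEM, 5000 cells/well, rested 2 h then exposed to compounds in concentration-response for 18-24 h at 37 °C. Viability by CellTiter-Fluor fluorescence (Ex 405/Em 525) after 30 min; luciferase luminescence (BugLite, 15 min, RT) read afterwards.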
* = called active by the depositor; ? = inconclusive; / = no result shown. Unless noted, calls follow the shape of the dose curve; as a rule, active = well fitted curve in the direction sought with a large enough effect; inconclusive = small, poorly fitted or top-dose-only effect, or another doubt; inactive = no such curve, though single readings can be large; an effect the other way counts as inactive or inconclusive.

SMILES	Nrf2 inh	Nrf2 ARE act	IL2 activator	miR-21 reporter	ClpP mod	A549 viability
O=C(N/N=C/C(Cl)=C\c1ccccc1)c1cnccn1	?	16µM*	-2	-30%	0%	8%
COc1ccc(NC(=O)c2cccc(Oc3ccc([N+](=O)[O-])cc3Cl)c2)cc1	?	0%	-5	20%	/	?
Cc1cc(C)cc(OCC(O)CN2CCC(CN3C(=O)c4cccc5cccc(c45)C3=O)CC2)c1 (centres undefined)	18µM*	-1%	-3	-20%	-19%	?
CCC(C(=O)N1CCN(c2ccccc2)CC1)n1nc(C)c2sc3ccccc3c2c1=O (centres undefined)	?	0%	/	-11%	-7%	-4%
CCCCCC(=O)O[C@]1(C(C)=O)CC[C@H]2[C@@H]3CCC4=CC(=O)CC[C@]4(C)[C@H]3CC[C@@]21C	21µM*	4%	-1	4%	0%	?
COc1ccc2c(c1)CC(NC(=O)Nc1cc(Cl)ccc1OC)CO2 (centres undefined)	/	-1%	/	22%	6%	0%
CSCCC(NC(=O)c1ccco1)C(=O)O (centres undefined)	/	-2%	-1	-2%	-1%	-1%
C[N+]1(CC(=O)c2ccc(I)cc2)CCCc2ccccc21 (centres undefined)	/	/	/	/	-2%	/
O=S(=O)(/C(=C\c1ccc(C(F)(F)F)cc1)c1nc2ccccc2[nH]1)c1ccccc1	16µM*	-3%	0	/	/	?
c1ccc(-c2ccc(-c3nc(-c4ccncc4)no3)cc2)cc1	?	0%	-1	-47%	-6%	-3%
CC1CCN(Cc2c(C(=O)N/N=C/c3cccc(C(F)(F)F)c3)nnn2-c2nonc2N)CC1	0%	9%	-3	6%	0%	3%
N#Cc1c(NC(=O)CSc2nc(N)cc(=O)[nH]2)sc2c1CCCC2	15µM*	5%	0	-9%	/	-22%
COc1ccc(CNC(=O)c2cnc3sc(N4CCCC4)nn3c2=O)cc1OC	?	3%	/	7%	16µM*	4%
O=C(CSc1ccc(-c2cccnc2)nn1)Nc1ccc(Br)cc1	7.3µM*	3%	0	4%	-1%	-14%
O=S(=O)(Nc1cc(Sc2ncn[nH]2)c(O)c2ccccc12)c1ccccc1	?	-3%	1	?	/	?
c1ccc(Cc2nnc3sc(-c4ccccn4)nn23)cc1	/	-1%	0	-23%	0%	?
Cc1c(C(=O)N2CCCC2)oc2c1-c1nn(CC(=O)NCc3cccc(F)c3)cc1CC2	?	0%	/	9%	5%	-1%
COC(=O)[C@H]1Cc2c([nH]c3ccccc23)[C@H](c2ccccc2)N1	-27%	0%	1	2%	-4%	0%
CN(C(=O)COC(=O)C1CSC2(C)CCC(=O)N12)c1ccccc1 (centres undefined)	7%	0%	-3	/	28µM*	-2%
CCOC(=O)c1ccc(NC(=O)CCc2nc(-c3ccc(C)cc3)no2)cc1	15µM*	4%	0	12%	-2%	-19%
CCOc1ccc(CN2CCN(S(=O)(=O)c3ccc(NC(C)=O)cc3)CC2)cc1	21µM*	2%	0	17%	/	-5%
Cc1cc(=O)oc2n[nH]c(-c3ccccc3)c12	7%	3%	-1	-21%	25µM*	-4%
Cc1cc2c(s1)c1cnn(Cc3c(F)ccc(F)c3Cl)c(=O)c1n2C	5%	/	/	/	/	-4%
Cc1ccc(-n2ncc(C(=O)NCc3ccccn3)c2C2CCN(C(=O)OC(C)(C)C)CC2)cc1C	?	4%	/	24%	-2%	6%
CN1CC(c2ccccc2Cl)C2(COc3ccccc3C2=O)C12C(=O)Nc1ccccc12 (centres undefined)	21µM*	0%	-3	26%	0%	-26%
SMILES	Nrf2 inh	Nrf2 ARE act	IL2 activator	miR-21 reporter	ClpP mod	A549 viability
COc1ccc(C)cc1Nc1nc2c(S(=O)(=O)c3cccc(Cl)c3)nnn2c2ccsc12	16%	2%	/	0%	?	1%
Cc1cc(C)n(CC(O)Cn2c(C)c(C)c3ccccc32)n1 (centres undefined)	/	0%	3	-4%	32µM*	0%
COc1ccc(C2c3c(n(C)c4ccccc34)C(=O)N2CC(=O)Nc2ccc(Cl)cc2)cc1 (centres undefined)	-16%	3%	/	25%	18µM*	-1%
Cc1ccc(C)c(NS(=O)(=O)c2cc(C(=O)NCCC3=CCCCC3)ccc2C)c1	21µM*	0%	-3	10%	1%	?
O=C(c1cccs1)N1CCCc2cc(NS(=O)(=O)c3cc(F)ccc3F)ccc21	/	-1%	/	-9%	-2%	-1%
Cc1ccc2c(=O)cc(C(=O)Nc3ccc(S(=O)(=O)N(C)c4ccccc4)cc3)oc2c1C	22%	0%	/	0%	-4%	0%
c1ccc(CNc2nc3ccccc3c3nc(-c4ccccc4)nn23)cc1	-19%	15%	/	-6%	25µM*	-5%
Nc1c(Cl)ncnc1NCCc1ccc(O)cc1	5.8µM*	0%	-3	22%	1%	-19%
Cc1cccc(OCc2n(CC(=O)OC3CC(C)CCC3C(C)C)c3ccccc3[n+]2C)c1 (centres undefined)	-12%	-2%	-1	?	/	-13%
Cc1ccc(NC(=O)CSc2nc(O)cc(=O)n2-c2ccc(C)cc2)cc1	7%	0%	-1	-4%	1%	1%
CN1c2ccccc2-c2nc3ccccc3n2C1c1ccncc1 (centres undefined)	-13%	0%	-2	-1%	20µM*	2%

Compound activity: PubChem, National Center for Advancing Translational Sciences (NCATS)
